VACV Venus inh: qHTS for Stage-Specific Inhibitors of Vaccinia Orthopoxvirus: Venus Reporter Primary qHTS; Vaccinia virus Venus reporter expression, fluorescence; Potency, µM (series often up to 36.5 µM), for inactives: at the top dose activity change, negative = inhibition, most hits filed as inhibitors; 330,000 compounds, 0.46% hits; AID 720580, 2013; calls by dose curve; tested in A549 cells; note: potency is the fitted concentration of half-maximal effect; nearly all actives have a fitted effect of over 30% in size
Vaccinia mCherry: qHTS for Stage-Specific Inhibitors of Vaccinia Orthopoxvirus: mCherry Reporter Primary qHTS; Vaccinia virus mCherry reporter infection, fluorescence; Potency, µM (titrated, usually from 36.5 µM), for the others: top-dose activity change, negative = inhibition, usual class: inhibitors; AID 720579, 2013; 310,000 compounds, 0.63% hits; calls by dose curve; tested in A549 cells; note: potency is the fitted concentration of half-maximal effect; nearly all actives have a fitted effect of over 35% in size
FMDV inh: High Throughput Screening for Foot and Mouth Disease Virus Antivirals; FMDV antiviral cell-based qHTS; Potency, µM (series often up to 57.9 µM), for the others: at the top dose activity change, negative = inhibition, most hits filed as inhibitors; 410,000 compounds, 1.2% hits; AID 1159524, 2015; calls by dose curve; tested in HEK293T cells; note: read-out not given here; potency is the fitted concentration of half-maximal effect; nearly all actives have a fitted effect of over 45% in size
HCMV inh: qHTS Assay for inhibitors of the human cytomegalovirus (HCMV); activity change, negative = inhibition, % at 57.5 µM; HFF cells, HCMV-luciferase reporter, 72 h; active compounds read low; 410,000 compounds, 4.5% hits; in the data active = activity change below about -60%; inconclusive = no clear call, values can overlap the other calls; inactive = above about -39%
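HFF cells seeded 16 h at 37C, treated with compounds, infected with luciferase-reporter HCMV at MOI 1 PFU/cell; luciferase read at 72 h post infection, normalized to buffer-only and Salinomycin controls.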
HCV inhibitor: qHTS Assay for Inhibitors of Hepatitis C Virus (HCV). Huh7.5.1 HCVcc-Cre infection, luciferase reporter, 44 h. Potency, µM (top dose mostly 41.8 µM), for the others: top-dose activity change, negative = inhibition, actives largely listed as inhibitors. 340,000 compounds, 3.4% hits; note: potency is the fitted concentration of half-maximal effect
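Cells seeded at 1,000/well and cultured 4 h, then compounds added followed by HCVcc-Cre virus (~0.5 moi). After 44 h further culture, luciferase substrate was added, plates held 15 min at room temperature, and luminescence read for 15 sec.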
Sm TGR block: qHTS Assay for the Inhibitors of Schistosoma Mansoni Peroxiredoxins. Potency, µM (series often up to 114 µM), without a hit: at the highest dose activity change, negative = inhibition, actives largely listed as inhibitors. purified TGR, DTNB reduction, TNB absorbance 405 nm. AID 485364, 2010. 360,000 compounds, 3% hits. Schistosoma mansoni thioredoxin glutathione reductase (TGR), Q962Y6; note: potency is the fitted concentration of half-maximal effect; nearly all actives have a fitted effect of over 60% in size
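TGR 20 nM + NADPH 100 uM (dispensed conc.), cpd preinc 15 min RT; start with NADPH (500 uM addition) then DTNB (15 mM addition). Kinetic TNB absorbance, 405 nm filter. Four-parameter Hill fit across titration.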
Starred values were filed as active, the others as inactive; i = inactive; ? = inconclusive; . = not tested or not shown; [ ] = dose if it differs, or a comment. Sampled rows, rich in hits. Any-hit rate of the full collection: about 9.3%. Unless noted, calls come from the whole dose curve; as a rule, active = well fitted curve in the direction sought with a large enough effect; inconclusive = small, poorly fitted or top-dose-only effect, or another doubt; inactive = no such curve, though single readings can be large; an effect the other way counts as inactive or inconclusive. % is set by controls: 0 for no effect and ±100 for the full control effect.

SMILES	VACV Venus inh	Vaccinia mCherry	FMDV inh	HCMV inh	HCV inhibitor	Sm TGR block
O=C(CCl)N(c1ccc(Cl)cc1)c1c[nH]c2ccccc12	13µM*	?	?	-105*	2.5µM*	0.71µM*
COc1ccc(N)c2c1C(=O)c1ccccc1C2=O	95%	77%	-6%	27	?	-11%
O=c1cc(N2CCCCC2)c(-c2ccccc2)nn1Cc1c(Cl)cccc1Cl	?	?	?	?	?	-10%
Cc1cccc(-c2nc(CS(=O)CC(=O)N3CC(C)CC(C)C3)c(C)o2)c1 (stereo unspecified)	?	?	-16%	-30	-9%	35µM*
O=C(COc1ccc(S(=O)(=O)NC2CCCCC2)cc1)N1CCN(c2cccc(Cl)c2)CC1	.	.	?	-91*	7.1µM*	1%
Cc1c(/C=N\NC(=O)C2(C)CC2(Cl)Cl)cnn1C (stereo unspecified)	?	-6%	-2%	-20	16%	0%
CCOC(=O)c1oc2c(c1C)-c1nn(Cc3ccccc3Cl)cc1CC2	-24%	-16%	0%	-10	.	-2%
O=C(Nc1nc2n(n1)C(c1ccccc1)C=C(c1ccccc1)N2)c1ccco1 (stereo unspecified)	-16%	-13%[1.46 µM]	-5%	-2	-4%	1.8µM*
COc1ccc(-c2nc(CN3CCCC(C(=O)NC4CCCC4)C3)c(C)o2)cc1 (stereo unspecified)	.	.	-16%	24	-20%	3%
COc1cc2ccccc2cc1C(=O)NNC(=O)c1ccccc1O	.	.	.	-91*	.	0%
Cc1ccccc1N1CCN(Cc2ccc([N+](=O)[O-])o2)CC1	-25%	-19%	-13%	-25	1%	35µM*
COc1cc(C=C(c2nc3ccccc3s2)c2nc3ccccc3s2)cc(OC)c1O	116%	32%	-12%	-15	10µM*	-32%
COc1ccccc1/C=C/C(=O)c1cc(Br)ccc1OC(=O)c1ccco1	?	-14%	?	15	?	.
CCOC(=O)C1CCN(C(c2ccc(OCC)cc2)c2c(O)cc(C)n(CCOC)c2=O)CC1 (stereo unspecified)	-5%	-14%	-10%	-5	.	10µM*
O=C(Nc1cccc(F)c1)N(Cc1ccc(Cl)cc1)CC(O)C(F)(F)F (stereo unspecified)	?	?	-29%	?	11µM*	3%
COc1ccc(CC(NC(C)=O)C(=O)NC2CCN(c3ncccc3[N+](=O)[O-])CC2)cc1 (stereo unspecified)	.	.	0%	18	-3%	-1%
COc1ccc(N=C2C(=Nc3ccc(OC)cc3)N(c3ccc(N(C)C)cc3)C(=S)N2c2ccc(OC)cc2)cc1	-6%	-5%	16%	15	1.1µM*	4%
O=C(c1cccc(-c2ccco2)c1)N1CCCC(N2CCN(c3ccc(F)cc3)CC2)C1 (stereo unspecified)	-17%	-6%	35µM*	.	?	-30%
CC(C)n1cnc2c(Nc3cccc(Cl)c3)nc(NCCCO)nc21	10µM*	?	23%	93	11µM*	4%
Cc1ccc(-n2c(C)cc(C(=O)OCC(=O)N(CC(C)C)C3CCS(=O)(=O)C3)c2C)cc1 (stereo unspecified)	.	.	-6%	35	2%	14%
COc1ccc(-c2csc(NC(=O)CN3C(=O)C4CCCCC4C3=O)n2)c(OC)c1 (stereo unspecified)	-30%	?	?	-10	11µM*	-7%
C=CCCC(=O)Nc1nc(C)c(-c2csc(Nc3cccc(OC)c3)n2)s1	?	?	-22%	11	6.3µM*	-7%
CCC(=O)NC(c1ccco1)c1cc(Cl)c2ccccc2c1O (stereo unspecified)	.	.	-12%	?	.	?
Cc1ccc(-n2ccnc2SCC(=O)N(CC(C)C)C2CCS(=O)(=O)C2)c(C)c1 (stereo unspecified)	.	.	-20%	47	0%	10%
COC(OC)c1ccnc(-c2ccc(OC(=O)c3ccccc3)cc2)n1	-12%	-2%	-23%	30	-2%	1%
SMILES	VACV Venus inh	Vaccinia mCherry	FMDV inh	HCMV inh	HCV inhibitor	Sm TGR block
CCc1ccc(OCCSc2nc3ccccc3n2CC(=O)N2CCCCC2)cc1	-13%	-11%	-13%	-25	.	0%
CCCCNC(=S)NC(=O)c1ccc([N+](=O)[O-])cc1	-11%	.	31%	-1	2%	?
CCN(CC)S(=O)(=O)c1cccc(C(=O)N[C@H](C(=O)Nc2nc3ccc(F)cc3s2)C(C)C)c1	?	?	4%	150	?	-5%
Cc1cc(-c2n[nH]c(=S)n2-c2ccccc2C)cs1	-10%	-11%	-12%	-26	-17%	0%
COc1ccc(NC(=O)c2oc3ccc(S(=O)(=O)N4CCC5(CC4)OCCO5)cc3c2C)cc1	.	.	13µM*	-17	13µM*	1%
CCOC(=O)c1ccc(CC(=O)c2ccc(O)cc2O)o1	-2%	-14%	-6%	-11	-6%	-22%
COc1ccc(Cn2c(SCC(=O)N3CCN(c4ccc(F)cc4)CC3)nc3ccccc32)cc1	-16%	-10%	0%	-67*	.	-1%
CC1CCC[C@H](O)CCCCCc2cc(O)cc(O)c2C(=O)O1 (stereo partly specified)	-26%	-10%	35µM*	?	1%[8.37 µM]	8%
O=C(c1cccc(Cl)c1)N1CCN(C2CCCCC2)CC1	.	.	-6%	12	1%	9%
COc1ccccc1OCCCn1c(=O)oc2ccc(C)cc21	.	.	6%	-22	-4%	-5%
CC(C)COC(=O)c1cccc2c1-c1ccccc1/C2=N\O	?	?	-11%	-31	7%	-19%
COc1ccc(OC)c(NC(=O)CN2C(=O)CC(c3ccco3)Sc3ccccc32)c1 (stereo unspecified)	-8%	-13%	-9%	-10	.	2%
CSC(=NNC(=O)c1ccccc1O)SC	-3%	-7%	13%	41	-30%	0%
NC(=O)CN1C(=O)C(O)(CC(=O)/C=C\C=C\c2ccccc2)c2ccccc21 (stereo unspecified)	?	?	0%	-70*	7%	-12%
CCCCCC1CC(CC(=O)O)C(=O)O1 (stereo unspecified)	-6%	-11%	-9%	17	10%	-31%
O=C(Nc1ccc(OCC(=O)N2CCC(Cc3ccccc3)CC2)cc1)c1ccco1	.	.	-16%	-83*	-29%	0%
O=C(NCCOc1ccccc1)C1CCC(=O)N(CCc2ccc(Cl)cc2)C1 (stereo unspecified)	-20%	-27%	15%	.	-19%	-20%
CCCn1c(CC)nc([N+](=O)[O-])c1S(=O)(=O)c1ccccc1	.	.	13µM*	33	13µM*	?
Cc1ccc(Cn2c(SCc3ccc(C(=O)N4CCCCC4)cc3)nc3ccncc32)cc1	?	-21%	-18%	-60*	.	-19%
NC(COCc1ccccc1)c1csc(Nc2ccccn2)n1 (stereo unspecified)	2%	-9%	-25%	15	.	.
CCSc1nnc(NC(=O)c2ccc(Br)s2)s1	-21%	-30%	0%	52	10%	7%
COc1ccccc1S(=O)(=O)CC(O)COc1ccccc1Cl (stereo unspecified)	-23%	-28%	-1%	?	7%	-24%

Assay outcomes (PubChem)
